# Screening data as filed in PubChem.
# Mtb FBA inh = inhibits M. tuberculosis FBA enzyme | AID 588726 | P9WQA3 | 2.3% of 360,000 active | inhibition, % at 1 µM | purified M. tuberculosis FBA, fluorescence read-out;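 also: 0% = vehicle and 100% = reference inhibitor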
# GDH-TPI counter-1 = inhibits GDH-TPI coupling enzymes, artifact for Mtb FBA screen; GDH-TPI coupled enzyme counterscreen, NADH absorbance; inhibition, % at 4.8 µM; 1.2% of 360,000 active; AID 588335; in the data active = inhibition above about 30%;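 also: 0% = DMSO wells and 100% = wells lacking the enzyme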
# Mtb UGM inh = Mtb UDP-galactopyranose mutase inhibition. P9WIQ1. inhibition, % at 10 µM. 0.06% of 320,000 active. purified UGM, fluorescence polarization probe displacement; in the data active = inhibition above about 10%, passing the limit was not always enough; inconclusive = no clear call, values can overlap the other calls
# Target sequence (P9WIQ1 whole entry, looked up): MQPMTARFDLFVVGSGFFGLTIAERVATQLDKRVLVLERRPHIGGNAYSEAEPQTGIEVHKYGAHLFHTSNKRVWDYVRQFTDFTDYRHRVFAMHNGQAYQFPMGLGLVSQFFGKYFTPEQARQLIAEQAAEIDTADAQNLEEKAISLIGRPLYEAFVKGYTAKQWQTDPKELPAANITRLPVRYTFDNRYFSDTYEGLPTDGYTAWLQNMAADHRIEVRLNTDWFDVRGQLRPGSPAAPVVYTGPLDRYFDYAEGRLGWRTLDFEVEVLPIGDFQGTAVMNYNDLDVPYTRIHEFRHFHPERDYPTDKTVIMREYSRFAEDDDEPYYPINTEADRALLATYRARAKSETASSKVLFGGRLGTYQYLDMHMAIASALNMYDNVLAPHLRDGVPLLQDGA
# Mtb bLac sens = beta-lactam sensitization of Mtb H37Rv. inhibition, % at 25 µM. M. tuberculosis H37Rv growth with meropenem, percent inhibition. AID 434955. 0.27% of 330,000 active; call rule not given here;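 also: growth measured after seven days incubation then overnight dye step; 0% = bacteria only wells and 100% = bacteria with antibiotic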
# Rv3671c protease = inhibits the M. tuberculosis serine protease Rv3671c. P9WHR9. inhibition, % at 5.96 µM. 0.048% of 320,000 active. AID 2606; in the data active = inhibition above about 38%;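 also: extracellular domain of Rv3671c used as enzyme; 0% = enzyme with DMSO and 100% = no enzyme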
# Mtb FBA inh conf = confirmation of M. tuberculosis fructose-bisphosphate aldolase inhibitors; shares compounds with Mtb FBA inh; purified M. tuberculosis FBA, fluorescence read-out; inhibition, % at 1 µM; 78% of 5,600 active;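 also: 0% = vehicle wells and 100% = reference inhibitor wells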
# GDH-TPI counter-2 = counter-screen for M. tuberculosis FBA inhibitors: GDH-TPI coupled enzyme inhibition; 81% of 5,600 active; GDH-TPI coupled enzyme counterscreen, fluorescence; shares compounds with Mtb FBA inh; inhibition, % at 1 µM; in the data active = inhibition above about 10%
# Active calls of the source: *; ? = inconclusive; . = no result given; + = active, no number; ! = a repeat was not active. Shown are actives, neighbours in structure and some others; about 3.5% of the full set was active somewhere. Rule as the data show it, unless noted: active = inhibition above about 27%; inactive = the rest.
SMILES,Mtb FBA inh,GDH-TPI counter-1,Mtb UGM inh,Mtb bLac sens,Rv3671c protease,Mtb FBA inh conf,GDH-TPI counter-2
CCOC(=O)c1ccc(N2C=C(C(=O)OC)C(c3cccc(O)c3)C(C(=O)OC)=C2)cc1,111*,7,1,-6,-3,97*,81*
Cc1cccc(-c2cnc3cccnn23)c1,45*,1,.,.,.,-8,-7
CCOC(=O)c1cc(-c2ccc(OC(F)F)cc2)nc2c1c(=O)[nH]c(=O)n2C,50*,10,-2,0,-14,159*,130*
Nc1c(C(O)(C(F)(F)F)C(F)(F)F)ccc2ccccc12,28*,4,.,.,.,24,11*
O=C(CCNS(=O)(=O)c1ccc2[nH]c(=O)oc2c1)Nc1ccccc1,3,7,-3,-1,-1,.,.
O=C(N/N=C/c1ccc2c(c1)OCO2)c1ccc2c(c1)OCO2,-2,16,3,-7,2,.,.
COc1ccc(S(=O)(=O)NCCc2cn3nc(C)c(C)nc3n2)cc1,59*,1,1,-5,8,-4,-3
Cc1ccc(C(=O)NCC(=O)OCC(=O)c2c(N)n(C)c(=O)n(C)c2=O)cc1C,-2,2,0,-4,1,.,.
Fc1cccc2sc(Nc3nnc(-c4ccccc4)o3)nc12,64*,45*,2,?,0,+,+
O/N=C1\CCCC\C1=C/c1ccccc1,2,9,-1,5,1,.,.
Cn1c(=O)n(Cc2ccc(F)cc2)c(=O)c2c1nc1n2CCCN1C1CCCCC1,29*,1,1,100,4,154*,147*
N#Cc1nc(-c2cccc3ccccc23)oc1N1CCCCC1,4,11,4,-7,-4,.,.
COC(=O)C1=CN(Cc2cccs2)C=C(C(=O)OC)C1c1cccc(OC)c1OC,53*,9,-3,6,-6,82*,75*
CCOCCCNCc1ccc(OCCC(C)C)c(OC)c1,-3,1,-4,-10,9,.,.
N#Cc1c(C(F)(F)F)cc(-c2ccco2)nc1SCc1ccncc1,29*,0,2,13,-6,56*,32*
CC1N(C)c2cccc3cccc(c23)N1C,103*,3,2,-6,-24,196*,128*
CNC(=O)/C(C#N)=C/c1c(N2CCN(c3ccc(OC)cc3)CC2)nc2c(C)cccn2c1=O,37*,12,1,-2,12,+,142*
C=CCn1c(-c2cc3c(s2)CCC(CC)C3)n[nH]c1=S (configuration not stated),84*,-1,-3,-3,0,170*,137*
COc1ccc2[nH]c(-c3cccc(F)c3)cc(=O)c2c1,41*,3,-2,-1,-1,2,-4
CCC(C)NC(=O)c1ccc2c(c1)N(Cc1ccccc1)C(=O)CS2 (configuration not stated),97*,4,0,3,6,68*,78*
CC(C)Cn1cc(C(=O)NCc2cccs2)c2c3ccccc3n(C)c2c1=O,34*,14,3,-12,-8,192*,144*
COC(=O)C[C@H]1C[C@@H]2c3cc(NC(=O)CN(C)C)ccc3O[C@@H]2[C@H](CO)O1,-2,-5,.,.,.,.,.
Cc1cc(=O)oc2c(C)c(OCC(=O)N3CCN(Cc4ccccc4)CC3)ccc12,27*,15,-1,-6,-2,147*,100*
CCCc1cc(=O)n2c([nH]c3ccccc32)c1C#N,54*,0,1,-5,3,+,195*
CC1(c2ccccc2)NC(=O)N(CC(=O)N(c2ccccc2)C2CCS(=O)(=O)C2)C1=O (configuration not stated),-3,-2,0,-5,3,.,.
SMILES,Mtb FBA inh,GDH-TPI counter-1,Mtb UGM inh,Mtb bLac sens,Rv3671c protease,Mtb FBA inh conf,GDH-TPI counter-2
Cc1ccc(C)c(C(=O)OCC(=O)NC(=O)NCc2ccccc2)c1,0,3,.,.,.,.,.
COc1ccc(-c2nnc(SCC(=O)N3CCCC3)o2)cc1,1,-10,3,-1,0,.,.
Cc1ccc(S(=O)(=O)c2c(N)n(CCC(C)C)c3nc4ccccc4nc23)cc1,46*,4,0,0,-49,107*,80*
C(=N\n1cnnc1)/c1ccc(N2CCOCC2)s1,8,11,0,0,-2,.,.
Cc1cc(/C=C2/C(=O)NN(c3ccccc3)C2=O)c(C)n1-c1ccc(O)cc1,-3,16,1,9,1,.,.
COc1cc(OC)cc(-c2nnc(Nc3nc4c(F)cccc4s3)o2)c1,30*,27,0,11,8,84*,76*
CC1O[C@@H]2O[C@](O[C@H](C)CC[C@@H](C)O)(c3ccccc3)O[C@@H]2C[C@H]1O (some centres not stated),0,5,1,4,-2,.,.
Cn1c(=O)c2nc(-c3ccccc3)oc2c2ccccc21,99*,9,-2,52,-3,91*,60*
Cc1cc(-c2ccccc2)n2ncc(C#N)c2n1,55*,25,5,-5,0,-2,-6
CCN(CC)CCNC(=O)CCc1c(C)nc2c(c(C)nn2-c2ccc(C)cc2)c1C,41*,11,-2,0,.,8,-3
CCN1CCN(Cc2ccc(NC(=O)c3ccc(C)c(NC(=O)c4cccc5[nH]ccc45)c3)cc2C(F)(F)F)CC1,30*!,-10,3,38,-22,+,+
CCN(CC)CCCNc1nc(N)c([N+](=O)[O-])c(NCCO)n1,0,21,-3,-3,-2,.,.
CC[C@H]1C(c2ccc(F)cc2)=NN(c2ccccc2)[C@@H]1CO,30*,14,.,.,.,65*,63*
Cc1ccccc1NC(=O)c1cc2c(=O)n3cccc(C)c3nc2s1,3,16,1,11,-4,.,.
CC(OC(=O)c1ccc(Cl)c(S(=O)(=O)N2CCc3ccccc32)c1)C(=O)Nc1ncc(Cl)cc1Cl (configuration not stated),64*,3,-1,0,1,35*,24*
CCOc1ccc(Nc2oc(-c3cccs3)nc2C#N)cc1,13,18,-2,-3,3,.,.
CN(C(=O)C1CCCO1)c1nnc(-c2ccncc2)s1 (configuration not stated),63*,4,-1,-1,5,104*,89*
COc1cc2sc(-c3ccc(S(C)(=O)=O)cc3)c(C(=O)NCCCCO)c2cc1OC,46*,31*,1,4,4,46*,30*
Cc1ccsc1/C=N/NC(=O)c1sccc1C,-4,15,-1,-1,-1,.,.
N#Cc1ccccc1S(=O)(=O)N1CCN(C(=O)C2CCCCC2)CC1,4,20,2,-6,8,.,.
COC(=O)C(Cc1ccc(O)cc1)NC(=O)c1ccc2c(c1)OCCO2 (configuration not stated),2,8,1,10,1,.,.
CC1=NN(C(=O)c2c(Br)c(C)nn2C)C(O)(C(F)(F)F)C1 (configuration not stated),-1,3,0,0,6,.,.
CC(=O)Nc1ncnc2c1c(-c1ccc(Cl)cc1)nn2C(C)(C)C,50*,-8,-3,5,-1,81*,75*
